Among all 310,000 compounds or so, about 14,000 (4.5%) showed an effect of 50% or more. The effect is printed as a negative number. The list comes from a sample in which strong results are over-represented; it also holds similar structures and randomly drawn compounds.
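Also: peak tail current of the secondary pulse compared with the same well before compound.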

The target in the assay is human ether-à-go-go-related gene (hERG) potassium channel (human, UniProt Q12809). Kind of assay: primary screen, population patch clamp on CHO cells stably expressing hERG; higher = less effect of the substance.
Chain of human ether-à-go-go-related gene (hERG) potassium channel (Q12809 whole entry, looked up): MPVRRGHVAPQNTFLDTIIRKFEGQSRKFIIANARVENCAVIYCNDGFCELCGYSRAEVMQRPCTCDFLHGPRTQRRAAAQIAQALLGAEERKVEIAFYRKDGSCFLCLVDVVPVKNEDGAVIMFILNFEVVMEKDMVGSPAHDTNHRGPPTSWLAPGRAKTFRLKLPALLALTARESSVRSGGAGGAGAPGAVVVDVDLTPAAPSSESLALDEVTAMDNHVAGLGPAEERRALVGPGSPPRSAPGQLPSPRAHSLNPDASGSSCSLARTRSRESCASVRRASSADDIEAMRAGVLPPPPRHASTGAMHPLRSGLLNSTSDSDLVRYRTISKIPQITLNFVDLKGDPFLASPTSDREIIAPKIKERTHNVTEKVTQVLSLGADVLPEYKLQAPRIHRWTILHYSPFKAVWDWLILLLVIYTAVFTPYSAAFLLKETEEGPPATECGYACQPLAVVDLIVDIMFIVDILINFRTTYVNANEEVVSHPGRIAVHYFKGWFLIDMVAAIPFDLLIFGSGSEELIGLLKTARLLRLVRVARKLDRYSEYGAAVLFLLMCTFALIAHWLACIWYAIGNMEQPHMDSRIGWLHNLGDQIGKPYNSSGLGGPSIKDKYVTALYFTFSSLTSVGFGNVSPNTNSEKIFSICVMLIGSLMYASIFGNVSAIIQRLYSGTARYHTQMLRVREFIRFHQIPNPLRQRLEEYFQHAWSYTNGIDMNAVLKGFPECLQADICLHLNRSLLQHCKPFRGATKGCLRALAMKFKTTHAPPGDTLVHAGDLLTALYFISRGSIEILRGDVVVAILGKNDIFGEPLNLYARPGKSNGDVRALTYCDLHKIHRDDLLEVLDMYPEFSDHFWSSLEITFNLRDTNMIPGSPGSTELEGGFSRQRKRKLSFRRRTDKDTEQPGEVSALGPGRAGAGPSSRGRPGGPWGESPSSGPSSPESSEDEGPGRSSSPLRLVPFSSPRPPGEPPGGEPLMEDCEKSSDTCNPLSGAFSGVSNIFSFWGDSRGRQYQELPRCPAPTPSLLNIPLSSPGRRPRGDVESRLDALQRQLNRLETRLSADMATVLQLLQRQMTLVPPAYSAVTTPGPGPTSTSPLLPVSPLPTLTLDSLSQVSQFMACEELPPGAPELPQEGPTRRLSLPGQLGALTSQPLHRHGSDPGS
For the molecule `Cc1ccc(NC(=O)CN(C)C(=O)Cc2ccc(Cl)c(Cl)c2)cc1`, the “hERG current change (%, negative = inhibition) at 10uM” value is recorded as 11.8%.
In the case of `CCOC(=O)N1CCN(C(=O)/C(=C/c2cccs2)NC(=O)c2cccs2)CC1` it was -45.7%; in that of `CC/C(=N\N=C1\SC(C)C(=O)N1Cc1ccco1)c1ccccc1` (centres unmarked), 4.18%; in that of `N#CC1(NC(=O)COC(=O)c2ccc(-c3ccc(O)cc3)cc2)CCCCC1`, 7.22%.
Under `CCn1c(SCC(=O)Nc2ccc(OC)c(OC)c2)nnc1-c1cccs1` stands -14.1%.
With `Cc1ccc(S(=O)(=O)N(C)C)cc1NC(=S)NNC(=O)C1CC1`, the “hERG current change (%, negative = inhibition) at 10uM” value is reported as -54.6%.
`CN(C)CCN(C(=O)COc1ccc(Cl)cc1)c1nc2cc3c(cc2s1)OCO3`: the “hERG current change (%, negative = inhibition) at 10uM” value worked out at -5.52%.
In the case of `COc1ccc(NC(=S)N2CCC(C(=O)c3ccc(OC)cc3)CC2)cc1` it was -45.4%.
Under `COc1ccccc1C(=O)O/N=C(\c1ccccc1)c1ccncc1` stands -14.4%.
Regarding `COc1cc(OC)cc(C(=O)NCc2cc(C)nc3ccccc23)c1`, the “hERG current change (%, negative = inhibition) at 10uM” value was -2.16%.
In the case of `COc1cc(OC)c(C(=O)NCCCn2ccnc2)cc1OC.Cl` it was 13%; in that of `CCOc1ccc(C(=O)Nc2ccc(CN3CCOCC3)cc2)cc1Br`, -46.6%.
Under `COc1cccc(CNc2nc3ccccc3n2CCN2CCCCC2)c1OC` stands -63.6%.
Turning to `O=C(CSc1nnc(-c2ccccc2)o1)c1nnc(-c2ccccc2)o1`, the “hERG current change (%, negative = inhibition) at 10uM” value was 20.1%.
In the case of `O=C(CCC(=O)c1ccccc1)NCc1cccc(C(F)(F)F)c1` it was 4.89%; in that of `CC(NC=O)c1nc2ccccc2n1CCc1ccccc1` (centres unmarked), 5.34%.
Under `C=CCN1C(=O)C(Cc2ccccc2)SC1=Nc1ccc(C(=O)O)cc1` (centres unmarked) stands -3.37%.
`C/C=C(\C)C(=O)NCCN1C2=NC[C@@H](Cc3ccccc3)N2C[C@@H]1Cc1ccc(OC)cc1`: the “hERG current change (%, negative = inhibition) at 10uM” value is -60.3%.
Under `O=[N+]([O-])c1ccc(Sc2cccc3cccnc23)c([N+](=O)[O-])c1` stands 16.6%.
`Cc1ccccc1NC(=O)CSc1nnc(-c2ccccc2)n1-c1ccccc1`: the “hERG current change (%, negative = inhibition) at 10uM” value is recorded as -51.4%.
In the case of `Cl.O=C(CN1C2=NCCN2c2ccccc21)N1CCOCC1` it was 9.79%.
Under `C=CCOC(=O)C(C#N)c1nc2ccccc2nc1N1CCN(Cc2ccccc2)CC1` (centres unmarked) stands -62.1%; under `CC(C)NCCCCOc1ccccc1-c1ccccc1.O=C(O)C(=O)O`, -32.9%; under `CN1CCN(CCCCOc2cccc3ccccc23)CC1.Cl`, -27.4%.
In the case of `O=c1oc2ccccc2c(N2CCCCC2)c1CN1CCCCC1` it was -18.4%; in that of `O=C(c1ccoc1)N1CCC(CO)(CCc2ccccc2)CC1`, -28.7%; in that of `O=[N+]([O-])c1cccc(CSc2nc3ccccc3[nH]2)c1`, -15.6%.
Take `O=C(CN1C(=O)NC2(CCCCCCC2)C1=O)Nc1ccc(Br)cc1`: the “hERG current change (%, negative = inhibition) at 10uM” value is on record as 5.19%.
`CCOc1ccccc1N1CCN(C(=O)c2cc3cc(OC)ccc3[nH]2)CC1`: the “hERG current change (%, negative = inhibition) at 10uM” value was determined as -3.66%.
In the case of `COc1cc(C(=O)N/N=C(\C)Cc2ccccc2)cc(OC)c1OC` it was 9.1%.
In the case of `CCOC(=O)C1CCN(CC(O)COCc2cccs2)CC1` (centres unmarked), the “hERG current change (%, negative = inhibition) at 10uM” value came out at -38%.
Under `O=C(NCC(=O)N1CCC2(CC1)NCCc1[nH]cnc12)c1cccc(Cl)c1` stands 12.5%; under `CC1(OC(=O)CCc2ccccc2)C(=O)C=C2C=C(c3ccc(C#N)cc3)N(CCc3c[nH]c4ccccc34)C=C2C1=O` (centres unmarked), -7.98%; under `Cc1cccc(NS(=O)(=O)c2ccc3nc(-c4ccccc4)[nH]c3c2)c1C`, 11.8%.
In the case of `Cc1nn2c(NCCN(C)C)c3c(nc2c1-c1ccccc1)CCC3` it was -26.7%; in that of `CC(C)CNS(=O)(=O)c1ccc(OCC(=O)NCC2CCCO2)c(Cl)c1` (centres unmarked), -4.3%; in that of `COc1ccc(CC(=O)N/N=C(/C)CC(=O)N(C)c2ccccc2)cc1`, 9.63%.
In the case of `O=C(CSc1nccn(-c2ccc(Br)cc2)c1=O)NC1CCCC1` it was 13.7%.
For `O=C(CSc1nnc2ccc(-c3cccnc3)nn12)Nc1ccc(F)cc1F`, the “hERG current change (%, negative = inhibition) at 10uM” value is reported as -64.9%.
Turning to `CCCC(=O)Nc1nnc(-c2ccco2)s1`, the “hERG current change (%, negative = inhibition) at 10uM” value is reported as 2.55%.
Under `CSCCC(NS(=O)(=O)c1ccc(C)cc1)C(=O)N1CCN(C(C)=O)CC1` (centres unmarked) stands 3.56%.
Under `CCOC(=O)C1=C(C)NC(=O)NC1c1ccc(N(CC)CC)cc1` (centres unmarked) stands -6.39%.
As for `COc1ccc(NC(=O)c2cc(S(=O)(=O)NCC3COc4ccccc4O3)ccc2F)cc1` (centres unmarked), the “hERG current change (%, negative = inhibition) at 10uM” value stood at -19.1%.
With `CCCN(CCC)CCCNc1ccc(C(=O)Nc2cccc(OC)c2)cc1[N+](=O)[O-].Cl`, the “hERG current change (%, negative = inhibition) at 10uM” value is given as -76.3%.
Under `COc1ccc(Cl)cc1Nc1nc(NCCO)nc(N2CCCCC2)n1` stands -3.45%; under `COc1cc(CN2CCN(CC#Cc3ccccc3)CC2CCO)cc(OC)c1` (centres unmarked), -1.09%.
In the case of `COc1ccc(CNC(=O)C2(CC3CC(c4ccccc4)=NO3)CCN(C(=O)C3(C)CC3)CC2)cc1` (centres unmarked) it was -67%; in that of `COc1cc(C(=O)Nc2nc(-c3ccc(F)cc3)cs2)ccc1OCC(=O)N1CCOCC1`, -53.3%.
In the case of `CCOc1cc(CN2CCN(c3cccc(C(F)(F)F)c3)CC2)ccc1OC` it was -16.6%.
As to `Cc1cccc(NC(=O)c2ccc(S(=O)(=O)N3CCCCCC3)cc2)n1`, the “hERG current change (%, negative = inhibition) at 10uM” value is -4.07%.
In the case of `COc1cccc(NC(=S)N(CCN2CCCCC2)Cc2ccco2)c1`, the “hERG current change (%, negative = inhibition) at 10uM” value was -43.9%.
Under `Cc1ccc(C(CNS(=O)(=O)c2ccc(Cl)cc2)N2CCN(C)CC2)cc1` (centres unmarked) stands -72.8%; under `O=C(CN(CC(=O)N1CCOCC1)S(=O)(=O)c1ccc(Br)s1)N1CCOCC1`, 12.8%; under `CC(=O)c1ccc(-n2c(C)c(C(C)=O)c3cc(O)ccc32)cc1`, 8.94%.
With `CCOC(=O)c1ccc2c(c1)n(CC)c(C)[n+]2CC.[I-]`, the “hERG current change (%, negative = inhibition) at 10uM” value was 23.7%.
Under `CSc1nc(C)cc(C)c1C(N)=O` stands 8.49%.

The record behind these values is publication PMC4336329 (PLoS ONE, 2015).
